The values below come from PubChem BioAssay AID743286 (National Center for Advancing Translational Sciences (NCATS), 2014).

Among all 1,100 compounds or so, about 340 (31%) were called active. Roughly 40% stayed inconclusive and do not appear here. Calls follow the shape of the dose curve; as a rule, active = well fitted inhibition curve with a large enough effect; inconclusive = small, poorly fitted or top-dose-only effect; inactive = flat fitted curve, though single readings scatter. Only a sample is shown.
% is scaled to controls: 0 for no effect and ±100 for the full control effect; potency is read from the fitted curve at half-maximal effect.

Chain of Phosphatidylinositol 5-phosphate 4-kinase type-2 alpha (Homo sapiens) (P48426 whole entry, looked up): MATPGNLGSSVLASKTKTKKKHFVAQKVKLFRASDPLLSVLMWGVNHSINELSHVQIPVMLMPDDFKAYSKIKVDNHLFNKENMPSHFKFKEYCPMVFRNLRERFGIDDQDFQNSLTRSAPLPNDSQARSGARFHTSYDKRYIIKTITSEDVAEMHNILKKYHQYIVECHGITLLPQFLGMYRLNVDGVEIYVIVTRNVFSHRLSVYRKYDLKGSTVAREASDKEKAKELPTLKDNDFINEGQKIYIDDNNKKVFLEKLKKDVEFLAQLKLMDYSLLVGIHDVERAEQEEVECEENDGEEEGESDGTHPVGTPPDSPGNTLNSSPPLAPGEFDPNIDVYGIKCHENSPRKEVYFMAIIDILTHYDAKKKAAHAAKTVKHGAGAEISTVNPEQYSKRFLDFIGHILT

For this experiment, the target named is Phosphatidylinositol 5-phosphate 4-kinase type-2 alpha (Homo sapiens) (UniProt P48426). The experiment is described as follows: qHTS for Inhibitors of PI5P4K: Confirmation in Primary Assay. Also: nearly all actives have a fitted effect of over 65% in size. Particulars: PI5P4Kalpha enzyme, ADP-Glo luminescence, 60 min; series mostly up to 76.9 µM; activity change, negative = inhibition: at the top concentration. The essentials:
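Hits from a qHTS screen were retested in the same PI5P4Kα ADP-Glo format: 5 microM ATP, HEPES pH 7.4 buffer with CHAPS and EGTA, 60 min room-temperature reaction, single end-point luminescence read.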
A general note: Quantitative high-throughput screening tests each substance at several concentrations.
As for `Cc1ccc2cc(CCl)c(Cl)nc2c1`, the “activity change, negative = inhibition” value is -0.529% (inactive). Same read-out and setting: for `Cc1ccnc2nc(C(=O)OCC(=O)NC3CCCC(C)C3C)nn12` (configuration not stated) the value was 5.28% (inactive); for `O=C(c1cccnc1)N(c1cc2sc(=O)oc2c2ccccc12)S(=O)(=O)c1ccccc1`, -17.1% (inactive).

Take `O=S(=O)(Nc1ccc2cn[nH]c2c1)c1ccccc1`: the “activity change, negative = inhibition” value was 0.969% (inactive). On the same count and under the same terms, for `Clc1ccc2nc(CSc3nc4ccccc4o3)cn2c1` the value was 3.79% (inactive); for `N=c1oc2ccc3ccccc3c2cc1C(N)=S`, -20.2% (inactive). In the case of `CCCNC(=O)C1(C)CCCN(C(=O)c2cc(C)nn2C(C)(C)C)C1` (configuration not stated), the “activity change, negative = inhibition” value is 0.849% (inactive). On the same count and under the same terms, for `COCc1cc(N2CCCCC2)nc(-c2ccccc2)n1` the value was 0.478% (inactive). Take `COc1cc(NC2=Nc3cccc4cccc2c34)cc(OC)c1OC`: the “activity change, negative = inhibition” value is -1.43% (inactive). Still for that read-out and setting: then `CC(Oc1ccc(F)cc1)C(=O)N1CCN(c2ncccn2)CC1` (configuration not stated), with 0.356% (inactive). For `O=C(COC(=O)Cc1ccsc1)Nc1cccc(F)c1`, the “activity change, negative = inhibition” value is 9.86% (inactive).

As for `COc1ccc(S(=O)(=O)N2CCN(C(=O)C3COc4ccccc4O3)CC2)cc1` (configuration not stated), the Potency is 10 µM (active). Same read-out and setting: for `C[C@H](NC(=O)c1cc2c(cn1)[nH]c1ccccc12)C(=O)O` the value was 10 µM (active). Still for that read-out and setting: for `COCCOC(=O)c1[nH]c2c(c1C)C(=O)CC(c1ccco1)C2` (configuration not stated) the value was 15.8 µM (active). With `O=C(N[C@@H](Cc1ccccc1)C(=O)OCc1ccccc1)c1nc[nH]c1C(=O)NC(c1ccccc1)c1ccccc1`, the “activity change, negative = inhibition” value is 7.69% (inactive). Still for that read-out and setting: then `COc1cc2nc(COc3ccccc3[N+](=O)[O-])oc(=O)c2cc1OC`, with -3.94% (inactive); and `CC(C)(NC(=O)c1ccccc1)c1nc2ccccc2s1`, with -17.8% (inactive).

`Cc1ccc(CNC(=O)c2ccc(-n3cccc3)cc2)cc1`: the Potency is 12.6 µM (active).

For `O=C(CCN1CCc2ccccc2C(c2ccccc2)C1)c1ccc2c(c1)OCCO2` (configuration not stated), the “activity change, negative = inhibition” value was 2.85% (inactive).

On to `c1ccc(-c2cc3nc(NCC4CC4)nc(NCC4CCCCC4)c3s2)cc1`, for which the Potency is 20 µM (active). Take `NC(=O)c1ccsc1NC(=O)COC(=O)c1ccccc1F`: the Potency was 22.4 µM (active).

On to `N#CC1=C2SCN(c3ccccc3)CN2C(=O)CC1c1ccccc1Cl` (configuration not stated), for which the Potency was 25.1 µM (active). `Cc1cc(Oc2ccc(C#N)cc2)nc(NCc2ccccc2)n1`: the “activity change, negative = inhibition” value is -2.08% (inactive). Take `O=C1COc2ccc(S(=O)(=O)NCCc3ccccc3)cc2N1`: the “activity change, negative = inhibition” value was 2.64% (inactive).

In the case of `Cc1cccc(C)c1NC(=O)C(c1ccccc1)n1c(=O)c(-c2ccco2)nc2ccccc21` (configuration not stated), the “activity change, negative = inhibition” value was -24.1% (inactive).

Turning to `Cc1csc(NC(=O)c2cc(-c3ccco3)nc3ccccc23)n1`, the Potency is 10 µM (active). The same measure, in the same setting: then `COCCNC(=O)Nc1ccc2nc(-c3ccco3)c(-c3ccco3)nc2c1`, with 6.31 µM (active). Regarding `O=C(Cn1cncn1)NCc1ccccc1Br`, the “activity change, negative = inhibition” value is -17.6% (inactive). The same measure, in the same setting: then `CCOC(=O)C1=C(CC)Nc2ccccc2N=C1NC(=O)c1ccc(S(=O)(=O)N(C)C)cc1`, with 2% (inactive); and `CCOc1ccc(CC(=O)Nc2sc(Cc3ccccc3)c(C)c2C(N)=O)cc1OCC`, with -12.1% (inactive). `O=C(NCC1CC1)c1ccc(Nc2nc3ccc(Br)cc3[nH]2)cc1`: the “activity change, negative = inhibition” value was -15.7% (inactive).

With `CCOC(=O)C1=C(N)N(c2ccccc2)C(=O)C1`, the “activity change, negative = inhibition” value was -3.07% (inactive). In the case of `O=C(Nc1cc(S(=O)(=O)N2CCOCC2)ccc1O)c1ccc(NS(=O)(=O)c2ccc(Cl)s2)cc1`, the Potency was 20 µM (active).

For `Nc1nc(N)c2cc(S(=O)(=O)c3cccc(C(F)(F)F)c3)ccc2n1`, the “activity change, negative = inhibition” value is -26.5% (inactive). On to `CCOc1ccccc1N1CSC2=C(C#N)C(c3c(OC)ccc4ccccc34)CC(=O)N2C1` (configuration not stated), for which the Potency was 20 µM (active). For `COC(=O)Nc1ccc(S(=O)(=O)N2CCC(C(=O)N3CCC(C)CC3)CC2)cc1`, the “activity change, negative = inhibition” value is -3.71% (inactive). Same read-out and setting: then `CN(Cc1cn(-c2ccccc2)nc1-c1cc2ccccc2o1)C(=O)CCC(=O)O`, with -2.59% (inactive); and `COc1ccc2c(c1)C=C(CN1CCN(Cc3ccccc3C)C(CCO)C1)CO2` (configuration not stated), with 1.01% (inactive). Still for that read-out and setting: for `CCCNC(=O)CSc1nnc(-c2ccco2)n1C` the value was -0.997% (inactive); for `CC(=O)c1cccc(NC(=O)c2cc(-c3ccco3)nc3ccccc23)c1`, -24.5% (inactive). Regarding `Cc1csc(NC(=O)CSc2nc3[nH]ncc3c(=O)[nH]2)n1`, the “activity change, negative = inhibition” value was -24.4% (inactive). In the case of `Fc1cccc(Cc2c(-c3ccco3)nc3ccc(Cl)cn23)c1`, the “activity change, negative = inhibition” value was -18.6% (inactive).

For the compound `COc1ccc(S(=O)(=O)/N=C2\C=C(NS(=O)(=O)c3ccccc3)C(=O)c3ccccc32)cc1`, the Potency is 31.6 µM (active). For `COc1ccc(C2=CC3=C(Br)C(=O)C(C)(OC(=O)c4cccs4)C(=O)C3=CO2)cc1` (configuration not stated), the Potency is 22.4 µM (active). Take `CCc1nnc(NC(=O)CSc2sc3c(O)cc(=O)[nH]c3c2C#N)s1`: the Potency is 12.6 µM (active). For the compound `COc1ccccc1N(CC(=O)NCc1ccco1)S(=O)(=O)c1ccc(C)cc1`, the Potency was 15.8 µM (active).

As for `CC(=O)N1c2ccc(S(=O)(=O)NCCC(=O)N(C)C3CCCCC3)cc2CC1C` (configuration not stated), the “activity change, negative = inhibition” value was 0.892% (inactive). Regarding `CCc1c(C)sc(NC(=O)c2ccoc2C)c1C(N)=O`, the Potency was 12.6 µM (active). Still for that read-out and setting: for `O=C1NC(c2cc(Cl)cc([N+](=O)[O-])c2O)Nc2ccccc21` (configuration not stated) the value was 8.91 µM (active). In the case of `N#Cc1c(NC(=O)CSc2ncnc3sccc23)oc(-c2ccco2)c1-c1ccco1`, the Potency is 17.8 µM (active).

Regarding `O=C(Cc1ccc(Cl)cc1Cl)Nc1cccc(S(=O)(=O)Nc2ccccc2F)c1`, the Potency is 3.98 µM (active). With `CCC(=O)Oc1ccc(C(=O)Nc2c[nH]c(=O)[nH]c2=O)cc1`, the “activity change, negative = inhibition” value is -4.14% (inactive).

On to `O=C(c1ccc(OCCN2CCCCC2)cc1)c1c(-c2ccc(O)cc2)sc2cc(O)ccc12`, for which the “activity change, negative = inhibition” value was -20.9% (inactive). `NS(=O)(=O)c1ccc2c(c1)C1C=CCC1C(C1CC=CCC1)N2` (configuration not stated): the Potency was 28.2 µM (active).

As to `O=c1oc2cc(O)ccc2cc1-c1ccc(F)cc1`, the “activity change, negative = inhibition” value was -21.3% (inactive). Regarding `O=C(O)c1cccc(NC(=O)c2cn(-c3ccccc3)nc2-c2cc3ccccc3o2)c1`, the Potency is 14.1 µM (active). Turning to `O=C(Cc1ccc(S(=O)(=O)N2CCOCC2)s1)Nc1nc2c(s1)CCCC2`, the Potency was 14.1 µM (active). For `CCOC(=O)c1cnc2cc(C)ccn2c1=O`, the “activity change, negative = inhibition” value was 0.0355% (inactive). The same measure, in the same setting: for `O=C(O)C1CSC(c2coc3ccccc3c2=O)N1` (configuration not stated) the value was -14.7% (inactive). For the compound `CCn1cc(C(=O)N2CCN(c3cccc(C)c3C)CC2)c(=O)c2ccc(C)nc21`, the “activity change, negative = inhibition” value is -4.99% (inactive).

`Cc1cccc(N=c2oc3cc(O)ccc3cc2C(N)=O)c1`: the Potency is 14.1 µM (active). Consider `CCn1c(CC(=O)Nc2ccccc2F)nnc1SCC(=O)NC1CCCCC1`, for which the “activity change, negative = inhibition” value was 1.05% (inactive). Consider `CC1=NN(c2nc(-c3ccc(Cl)cc3)cs2)C(=O)C1`, for which the Potency was 15.8 µM (active). For `Cc1cc(NC(=O)CN2CCN(C)CC2)no1`, the “activity change, negative = inhibition” value is -28% (inactive). With `COc1ccc(N2CSC3=C(C#N)C(c4cccc(OC)c4OC)CC(=O)N3C2)cc1` (configuration not stated), the Potency was 7.08 µM (active). In the case of `CC(=O)Nc1ccc2nc(SCC(=O)NCCOc3ccccc3)sc2c1`, the “activity change, negative = inhibition” value is -0.149% (inactive). The same measure, in the same setting: then `CC(C)Sc1nc(N2CCOCC2)c2c(c1C#N)CC(C)(C)N(C)C2`, with -4.58% (inactive).
